In the library only some 15% were active in any assay of this set; here they are far more common.
DT40 TDP1 no CPT: qHTS for Inhibitors of human tyrosyl-DNA phosphodiesterase 1 (TDP1): qHTS in cells in absence of CPT; AID 686978, 2013; DT40 Tdp1-/- hTDP1 cells, no CPT, ATP luminescence, 48 h; 420,000 tested, 15% active; Potency, µM (series often up to 46.2 µM), inactives show at the top dose activity change, negative = growth inhibition, actives largely listed as inhibitors; further: nearly all actives have a fitted effect of over 55% in size
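No-CPT arm: Tdp1-/-;hTDP1 DT40 cells (400/well) plus compounds, incubated ≥48 hr at 37 °C. Readout CellTiter-Glo luminescence.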
VP16 counter: VP16 counterscreen qHTS for inhibitors of ROR gamma transcriptional activity; Drosophila S2 Gal4-VP16 UAS-luciferase, luminescence, 20 h; Potency, µM (top dose mostly 53.6 µM), without a hit: at the top dose activity, negative = inhibition, usual class: inhibitors; 310,000 tested, 3.5% active; AID 2546, 2010;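 further: Gal4-VP16 expression switched on by copper sulfate through the metallothionein promoter; nearly all actives have a fitted effect of over 50% in size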
12-LOX inh: Primary qHTS assay for inhibitors of human arachidonate 12S-lipoxygenase (ALOX12): Round 2. Potency, µM (highest dose often 108 µM), for the others: at the top dose activity change, negative = inhibition, hits mostly inhibitors. AID 1671190, 2021. purified 12hLO, xylenol orange hydroperoxide absorbance. 580,000 tested, 1.1% active
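Hydroperoxide product was detected by ferrous iron/xylenol orange as the 573 to 405 nm absorbance ratio. Arachidonic acid at 40 uM (final) was turned over for 30 min at room temperature by 150 nM human 12hLO, pH 7.0 Hepes buffer, after 15 min compound preincubation.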
DT40 TDP1 CPT: qHTS for Inhibitors of human tyrosyl-DNA phosphodiesterase 1 (TDP1): qHTS in cells in presence of CPT; chicken DT40 Tdp1-/-;hTDP1 cells + 20 nM CPT, ATP luminescence, 48 h; 420,000 tested, 12% active; Potency, µM (titrated, usually from 46.2 µM), without a hit: top-dose activity change, negative = growth inhibition, actives largely listed as inhibitors; further: nearly all actives have a fitted effect of over 55% in size
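Cell growth measured by CellTiter-Glo luminescence after a minimum 48 h, 37 C compound exposure with 20 nM CPT in Tdp1-knockout DT40 cells stably expressing hTDP1, seeded 400/well; qHTS titration format.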
ELG1 DNA repair: qHTS screen for small molecules that inhibit ELG1-dependent DNA repair in human embryonic kidney (HEK293T) cells expressing luciferase-tagged ELG1. 330,000 tested, 2.3% active. HEK293T ELG1-luciferase reporter, luminescence, 16 h; DNA damage induced by 5-fluorouridine. Potency, µM (highest dose often 46.1 µM), inactives show at the highest dose activity change, negative = inhibition, actives largely listed as inhibitors; further: nearly all actives have a fitted effect of over 55% in size
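Step one: seed 2,000 cells per well. Step two: pin-transfer compound or DMSO alongside 5-fluorouridine. Step three: incubate 16 hr, 37 °C, 5% CO2. Step four: add ONE-Glo, wait 30 min, read luminescence.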
RORg inh: qHTS for inhibitors of ROR gamma transcriptional activity; Nuclear receptor ROR-gamma (Mus musculus), P51450; Potency, µM (doses to about 53.6 µM), for the others: top-dose activity change, negative = inhibition, actives largely listed as inhibitors; Drosophila S2 Gal4-RORgamma UAS-luciferase reporter, 20 h; 310,000 tested, 5.4% active; further: nearly all actives have a fitted effect of over 60% in size
Target sequence (P51450 whole entry, looked up, the tested form may be a part): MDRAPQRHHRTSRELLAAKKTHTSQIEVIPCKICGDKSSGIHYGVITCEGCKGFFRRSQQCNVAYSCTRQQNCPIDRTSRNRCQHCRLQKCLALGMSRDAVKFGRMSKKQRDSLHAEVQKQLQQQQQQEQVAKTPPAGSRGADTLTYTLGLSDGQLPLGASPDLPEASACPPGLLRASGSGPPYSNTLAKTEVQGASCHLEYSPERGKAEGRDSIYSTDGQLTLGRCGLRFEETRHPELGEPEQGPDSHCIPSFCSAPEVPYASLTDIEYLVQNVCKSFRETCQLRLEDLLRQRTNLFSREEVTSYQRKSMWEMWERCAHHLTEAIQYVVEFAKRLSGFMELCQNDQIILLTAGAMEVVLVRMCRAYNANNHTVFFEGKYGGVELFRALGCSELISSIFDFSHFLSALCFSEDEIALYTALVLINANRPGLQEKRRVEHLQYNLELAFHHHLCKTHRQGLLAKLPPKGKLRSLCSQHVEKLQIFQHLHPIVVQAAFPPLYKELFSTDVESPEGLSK
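Drosophila Schneider cells stably carrying a metallothionein-driven Gal4 DBD–ROR gamma fusion and a UAS-Photinus luciferase reporter were exposed to compound for 1 hr, then induced with copper sulfate (700 uM final) for 20 hr at ambient temperature before luminescence reading.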
The depositor's hits bear a star; ? = inconclusive; . = not tested or not shown; [ ] = dose if it differs, or a comment. The call rests on the fitted dose curve; in most records, active means well fitted curve in the direction sought with a large enough effect; inconclusive means small, poorly fitted or top-dose-only effect, or another doubt; inactive means no such curve, though single readings can be large; an effect the other way counts as inactive or inconclusive. On the % scale 0 is the no-effect control and ±100 the full control effect; potency means the concentration at half of the fitted maximal effect.

SMILES | DT40 TDP1 no CPT | VP16 counter | 12-LOX inh | DT40 TDP1 CPT | ELG1 DNA repair | RORg inh
CC(=NO)C1CCC2C3CCC4CC(=NO)CCC4(C)C3C(C)(O)CC12C (configuration not stated) | 15µM* | . | 0% | ? | . | .
CC(C)CCSc1cc(NCCO)c([N+](=O)[O-])c2nonc12 | ? | ? | 9% | ? | ? | -26%
NC(=O)CO[C@@H]1CO[C@H]2[C@@H]1OC[C@@H]2NC(=O)c1ccc(C(F)(F)F)cc1 | . | . | 0%[176 µM] | . | . | .
C=CC[C@@H](CC(=O)N(CCO)Cc1ccccc1)C(=O)N[C@H](COC(=O)[C@@H](CC=C)Cc1ccc(F)cc1)Cc1ccccc1 | 23µM* | . | ? | ? | -22% | .
COc1ccc2c(c1)C(CC(C)=O)N(c1ccc(-c3cccnc3)cc1)C(c1ccsc1)=C2 (configuration not stated) | ? | . | 4% | ? | . | .
COc1cc(NC(=O)C[n+]2ccc(C(=O)c3ccccc3)cc2)cc(OC)c1 | 13µM* | . | -8% | 23µM* | ? | .
CN(Nc1cccc(Cl)c1)c1cccc(Cl)c1 | ? | . | 32µM* | ? | . | .
Cc1ccc2c(c1)-c1ccccc1C2=Nc1cccc2ccccc12 | . | . | 29% | . | . | .
CCCOc1ccccc1C1CC(=O)Nc2cc3c(cc21)OCCO3 (configuration not stated) | 0.65µM* | ? | . | 0.73µM* | ? | ?
COc1ccc(C(=O)NC(=O)Nc2cc(C)ccn2)cc1 | -26% | 0.18µM* | 3% | -20% | ? | 0.04µM*
CCn1c(=O)c2cc(C(=O)NCCc3cc(OC)ccc3OC)sc2c2ccccc21 | 8.2µM* | . | -9% | -3% | . | .
O=C(NN=C1CCCCCC1)c1cn(-c2ccccc2)nc1-c1ccccc1 | ? | -3% | 10% | -26% | -12% | ?
O=c1[nH]c2ccccc2c(O)c1SCCO | -1% | -10% | ? | 12% | 2% | -16%
C/C(=N\NC(=O)c1c(Br)c(C)nn1C)c1cccc(NC(=O)c2ccccc2F)c1 | ? | -21% | -14% | 14% | ? | -21%
Cc1nnnn1CCC(=O)N[C@H]1CN(S(C)(=O)=O)C[C@@H]1C(C)C | . | . | 71% | . | . | .
CC1c2cc3c(cc2CCN1C(=O)c1ccc(C(F)(F)F)cc1)OCCCO3 (configuration not stated) | ? | 4% | 13% | ? | -11% | 8%
Cc1cc(N2CCCCS2(=O)=O)cc(C)c1S(=O)(=O)NCc1ccccn1 | . | . | 6% | . | . | .
CC1(C)N=C(N)N=C(N)N1c1cccc(C#N)c1 | 1µM* | . | -1% | ? | . | .
CCc1nc2c(c(-c3ccc(Cl)cc3)n1)CN(CC1CC1)CC2 | . | . | 37%[176 µM] | . | . | .
O=[N+]([O-])c1ccc(-c2csc(NN=C3CCCC3)n2)cc1 | 10µM* | 5% | -6% | 4.1µM* | 15% | 10%
O=C1NC(=Nc2ccccc2)S/C1=C\c1cccnc1 | -11% | 1% | 0% | -1% | 17% | 21%
FC(F)(F)c1cccc(CSc2cccc3cccnc23)c1 | . | . | -4% | . | . | .
COc1ccc(CN2CCCCCC2)cc1Br | -23% | 0% | 1µM* | -30% | -4% | -16%
Cc1nn(C)c(C(=O)Nc2ccc(Cn3cccn3)cc2)c1[N+](=O)[O-] | -1% | -7% | -1% | 1% | 1% | -30%
CCCCC(CC)CNC(=O)CCCc1nnc2n(CCC)c(=O)c3sccc3n12 (configuration not stated) | 23µM* | . | -18% | 21µM* | . | .
SMILES | DT40 TDP1 no CPT | VP16 counter | 12-LOX inh | DT40 TDP1 CPT | ELG1 DNA repair | RORg inh
Cc1cccc(Nc2nc(N)nc(CN3CCC(C(N)=O)CC3)n2)c1C | -20% | -1% | ? | 0% | 8% | -17%
CCc1noc(C)c1C(=O)Nc1nc(-c2ccc(Cl)cc2Cl)c(C)s1 | ? | -5% | -13% | ? | -2% | -39%
CN(c1ccccc1)S(=O)(=O)c1cccc(NC(=O)CC(C)(C)C)c1 | 15µM* | 4% | -16% | 16µM* | ? | 22%
CN(C)S(=O)(=O)N(CC(=O)Nc1ccc2ccccc2c1)c1ccccc1 | -24% | -11% | 141% | -4% | 23µM* | -8%
C[S+](=O)([O-])NC1CC2(CCN(C(=O)Cc3c[nH]c4ccccc34)CC2)c2ccccc21 (configuration not stated) | . | . | 1%[6.33 µM] | . | . | .
O=C(COc1cccc(F)c1)Nc1ccc(-n2cnnn2)cc1 | . | . | 11% | . | . | .
O=c1c2cc(Cl)ccc2nc(-c2ccccc2)n1O | -20% | 1% | -3% | -1% | -27% | 6.3µM*
CC(C)(C)CC(C)(C)NC(=O)C(C1CC1)N1C(=O)C(=O)c2ccccc21 (configuration not stated) | . | . | -23% | . | . | .
CCOC(=O)c1c(CC(C)C)csc1NC(=O)COC(=O)c1cnc(C)cn1 | 9% | . | 11% | -5% | . | .

High-throughput results from PubChem.
